This passage reports outcome and AC50 results from PubChem BioAssay (EPA / NIEHS).

Inconclusive results are not listed. Some structures have more than one record in an assay (separate samples or runs), and their calls can disagree. Activity calls are given as the source filed them. Rule for the calls: active = hit-call score of the fitted dose curve at least 0.9, where 1 is the maximum; inconclusive = response in the unintended direction; inactive = score below 0.9.

Test [1] in a line: ATG_XTT_Cytotoxicity: Cytotoxicity Assessment in the Attagene TRANS-FACTORIAL HepG2 Assay (AID 2283584). A digest of the protocol: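 Transfect HepG2 with GAL4-UAS reporter units, dose compound, incubate 24 h, then measure viable cell number by XTT. Fit concentration response against DMSO baseline.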
A short description of test [2]: TOX21_p53_BLA_p3_viability: Viability Assessment in the Tox21 HCT-116 p53 Agonism Beta-lactamase Assay, Phase 3 (AID 2283593).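 Note: cells exposed to compound for 16 h before reading.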 Summed up:
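Cellular ATP was quantified by CellTiter-Glo luminescence, read after 30 min at room temperature. Beforehand, HCT116 cells (4000/well) received compound 5 h post-seeding, 217-fold diluted from DMSO, then incubated 16 h at 37C.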

Test [3] in a line: TOX21_p53_BLA_p4_viability: Viability Assessment in the Tox21 HCT-116 p53 Agonism Beta-lactamase Assay, Phase 4 (AID 2283597).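 Note: hits lower the luminescence signal meaning cytotoxicity.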 Summed up:
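Viability is taken as cellular ATP: after 16 h compound exposure of HCT116 cells and a 2 h room-temperature CCF4-AM substrate step, CellTiter-Glo reagent is added and luminescence is measured 30 min later.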

Test [4] in a line: TOX21_p53_BLA_p5_viability: Viability Assessment in the Tox21 HCT-116 p53 Agonism Beta-lactamase Assay, Phase 5 (AID 2283600). A digest of the protocol:
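Viability is taken from cellular ATP content, measured by luciferase luminescence in the same wells after the beta-lactamase ratio read. Cells are seeded at 4000 per well and exposed to DMSO-dissolved compounds, diluted 217-fold, for 16 h.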

For test [5], the target named is Cellular tumor antigen p53 (Homo sapiens) (UniProt P04637). In words: TOX21_p53_BLA_p4_ratio: Tox21 HCT-116 p53 Agonism Beta-lactamase Assay, Ratio, Phase 4 (AID 2283601). A digest of the protocol:
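Signal is the blue/green (460nm/530nm) ratio of cleaved versus uncleaved CCF4-AM substrate, read after 2 h substrate loading. Cells were HCT116 carrying the p53-responsive beta-lactamase reporter, dosed 16 h at 37C, 5% CO2; CellTiter-Glo measured in parallel.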

The target is the same in test [6]. In words: TOX21_p53_BLA_p3_ratio: Tox21 HCT-116 p53 Agonism Beta-lactamase Assay, Ratio, Phase 3 (AID 2283596). A digest of the protocol:
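Cells were seeded at 4000/well, rested 5 h at 37C, then dosed with DMSO compound solutions (217-fold dilution) for 16 h. CCF4-AM substrate was loaded for 2 h at room temperature, and the 460/530 nm emission ratio was fitted for gain of signal versus DMSO.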

Test [7] shares this target. The experiment in a line: TOX21_p53_BLA_p5_ratio: Tox21 HCT-116 p53 Agonism Beta-lactamase Assay, Ratio, Phase 5 (AID 2283599). A digest of the protocol:
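Beta-lactamase reporter ratio (blue 460 nm over green 530 nm, 405 nm excitation) after 2 h CCF4-AM loading, in HCT-116 cells exposed 16 h at 37 C to compounds pinned at 217-fold dilution. Increases relative to DMSO baseline scored.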

Test [8] can be described thus: TOX21_p53_BLA_p2_viability: Viability Assessment in the Tox21 HCT-116 p53 Agonism Beta-lactamase Assay, Phase 2 (AID 2283591).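 Note: compound exposure lasted 16 h at 37 °C; actives lower the ATP signal meaning cytotoxicity.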 Summed up:
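Cytotoxicity readout: CellTiter-Glo ATP luminescence, 30 min at room temperature, after the beta-lactamase read. Cells were HCT116 exposed 16 h at 37C to compounds pin-transferred at 217-fold dilution from DMSO stocks.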

Test [9] has as its target Cellular tumor antigen p53 (Homo sapiens) (UniProt P04637). The experiment in a line: TOX21_p53_BLA_p2_ratio: Tox21 HCT-116 p53 Agonism Beta-lactamase Assay, Ratio, Phase 2 (AID 2283592). Summed up:
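Cleaved-to-uncleaved substrate ratio (460 vs 530 nm) measured in HCT116 cells with an inducible beta-lactamase reporter linked to p53 activity. Compounds incubated 16 h at 37C before 2 h room-temperature CCF4-AM loading.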

Chain of Cellular tumor antigen p53 (Homo sapiens) (P04637 whole entry, looked up): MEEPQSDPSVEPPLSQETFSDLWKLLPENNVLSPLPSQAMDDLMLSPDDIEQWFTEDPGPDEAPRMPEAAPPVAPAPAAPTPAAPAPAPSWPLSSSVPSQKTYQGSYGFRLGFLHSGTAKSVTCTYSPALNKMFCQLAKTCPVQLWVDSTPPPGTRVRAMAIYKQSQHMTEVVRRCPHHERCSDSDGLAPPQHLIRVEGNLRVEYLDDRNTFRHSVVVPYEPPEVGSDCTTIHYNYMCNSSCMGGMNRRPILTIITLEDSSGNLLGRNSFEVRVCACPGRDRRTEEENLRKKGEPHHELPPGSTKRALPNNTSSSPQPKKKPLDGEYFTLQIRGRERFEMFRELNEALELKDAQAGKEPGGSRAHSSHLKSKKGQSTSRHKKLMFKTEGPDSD

Turning to `CCCO[Si](OCCC)(OCCC)OCCC`, the molecule was classed as inactive in test [1], in test [2], in [3], in test [4] and in test [5].

Consider `Nc1ccc(O)c(N)c1`, for which the molecule was classed as inactive in test [1], in test [2], in [6], in test [3], in test [7] and in test [5]. In test [2], the AC50 – broadly, the concentration at which the activity in the assay is half-maximal – is 64 µM (active).

`[Na+]`: the outcome in [1], in test [2], in [6], in test [3], in test [7] and in test [4] was inactive. The outcome in [5] was inactive.

With `C=COCC1CCC(COC=C)CC1` (stereo unspecified), the result in test [6], in test [7], in test [4] and in test [5] was inactive.

In the case of `O=C(O)c1ccco1`, the outcome in test [8], in test [9], in test [6], in test [7] and in test [4] was inactive.

Consider `O=S(=O)(O)c1cc(S(=O)(=O)O)c2c(N=Nc3ccccc3)c(O)ccc2c1`, for which the result in [9], in test [6], in test [3], in test [4] and in test [5] was inactive.

For `O=C(O)c1cc(C(=O)O)c(C(=O)O)cc1C(=O)O`, the result in test [9], in [6] and in test [4] was inactive.

On to `CCCCCC1CCC(=O)O1` (stereo unspecified), for which the call in test [8], in [9], in test [6], in test [7] and in [5] was inactive.

Turning to `CC(=O)OC(C)(C)C`, the outcome in test [8], in [9] and in test [5] was inactive.

Consider `CCCCCC#CC(=O)OC`, for which the outcome in [6], in test [7] and in test [5] was inactive.

Turning to `CCCCC(CC)COC(=O)COc1ccc(Cl)cc1C` (stereo unspecified), the result in test [9], in [2], in [6], in [3] and in test [4] was inactive.

On to `CC(C)(C)c1cccc(O)c1`, for which the result in test [9], in [6], in test [7], in test [4] and in test [5] was inactive.

Regarding `NCCCOCCOCCOCCCN`, the outcome in test [8], in test [6], in test [3], in test [7], in test [4] and in test [5] was inactive.

On to `CC(C)(CO)CO`, for which the outcome in test [9], in [2], in test [6], in test [3], in test [7] and in test [4] was inactive. Besides, in [5], the result was inactive.

Regarding `C1=COCCC1`, the result in [9], in test [6], in test [4] and in [5] was inactive.

Take `[O-]/[N+](=N\O)c1ccccc1`: the call in test [8], in test [2], in [6], in [3], in test [7] and in [4] was inactive. Moreover, the result in test [5] was inactive.

`CCCCOC(=O)C(C)OC(=O)CCC` (stereo unspecified): the outcome in test [8], in test [6], in [4] and in test [5] was inactive.

Consider `CCOC(=O)CCCCCCCCC(=O)OCC`, for which the outcome in test [9], in test [6], in test [7], in [4] and in test [5] was inactive.

With `CC1=CCC(=C(C)C)CC1`, the result in [8], in [6], in [7] and in [5] was inactive.

As to `c1ccc(-c2nn[nH]n2)cc1`, the outcome in [9], in [2], in test [6], in test [7] and in [5] was inactive.

In the case of `CCCCC1CCCCC(=O)O1` (stereo unspecified), the molecule was called inactive in test [8], in test [6], in test [3], in test [7] and in test [4].

On to `CC(C)=CCCC(C)=CC(=O)O`, for which the result in test [2], in [6], in test [3], in test [4] and in [5] was inactive.

Regarding `CC1=CCC(C(C)C)=CC1`, the molecule was classed as inactive in [2], in test [6], in test [4] and in test [5].

`O=C(C=Cc1ccccc1)OCCCc1ccccc1`: the molecule was classed as inactive in [8], in [2], in [6], in test [3], in test [7] and in test [4]. In addition, the outcome in [5] was inactive.

Regarding `O=C(Nc1cccc(Cl)c1)OCC#CCCl`, the AC50 in test [8] is 67.5 µM (active); in test [2] it was 69.2 µM (active); in test [6], 13.4 µM (active); in [3], 56.1 µM (active); in test [7], 14.1 µM (active); in test [5], 19.6 µM (active). In addition, the molecule was classed as inactive in test [4].

On to `CCC(=O)OC(C)(C)C1CC=C(C)CC1` (stereo unspecified), for which the result in [8], in test [2], in test [6], in test [3], in test [7] and in [4] was inactive. Besides, the outcome in [5] was inactive.

For `CC1=CC(=O)[C@H]2C[C@@H]1C2(C)C`, the outcome in test [9], in [2], in test [6], in test [3], in [7] and in [4] was inactive.

For `CNC(=C[N+](=O)[O-])NCCSCc1ccc(CN(C)C)o1`, the result in test [8], in test [2], in test [3], in [4] and in test [5] was inactive.

With `CC(C)CCCC(C)(C)O`, the outcome in test [6], in test [7] and in test [4] was inactive.

For the molecule `CC(C)=CC(=O)O`, the molecule was called inactive in test [8], in test [6] and in test [7].

In the case of `CCCC(O)C(CC)CO` (stereo unspecified), the outcome in test [9], in test [2], in test [6], in test [3], in test [7] and in test [4] was inactive. The result in [5] was inactive.

Regarding `CC(C)N1C(=O)c2ccccc2C1=O`, the result in test [9], in [7], in test [4] and in [5] was inactive.

Take `N#CCCCC(C#N)CCC#N` (stereo unspecified): the molecule was called inactive in [2], in test [3] and in [7].

Turning to `CC(=O)Oc1c(C)c(C)c2c(c1C)CC[C@@](C)(CCC[C@H](C)CCC[C@H](C)CCCC(C)C)O2`, the molecule was called inactive in [8], in test [2], in test [6], in [3], in test [7] and in test [4]. Also, the outcome in test [5] was inactive.

Take `CC1=CCC(C(C)(C)O)CC1` (stereo unspecified): the outcome in test [6], in test [3], in [7], in [4] and in [5] was inactive.

For the molecule `C=CCS(=O)(=O)O`, the result in test [9], in test [6], in [7], in test [4] and in test [5] was inactive.

Turning to `CCCCCCCCOS(=O)(=O)O`, the call in test [8], in [2], in test [4] and in [5] was inactive.

In the case of `CC1=CC(C)C(C=O)C(C)C1` (stereo unspecified) (tested in a mixture with another compound), the outcome in test [9], in [6], in [4] and in test [5] was inactive.

`C[Si]1(C)N[Si](C)(C)N[Si](C)(C)N1`: the result in test [9], in test [6], in test [3], in test [7] and in test [5] was inactive.

For `CCC(C)(CCCC(C)C)OC(C)=O` (stereo unspecified), the outcome in test [9], in [3], in test [7], in test [4] and in test [5] was inactive.

In the case of `CC(C)COC(=O)c1ccccc1`, the result in test [9], in [2], in test [6], in [7], in test [4] and in test [5] was inactive.

With `C=CC(C)(CCC=C(C)C)OC(=O)CC` (stereo unspecified), the result in test [9], in [6], in test [7], in test [4] and in test [5] was inactive.

`CC(=O)c1cccnc1`: the outcome in test [9], in test [6], in [3], in [7] and in test [5] was inactive.
